{"source": "the supplement of paper PMC9446081", "note": "± gives the standard deviation of the averaged measurements."}
{"target": "MurC (UniProt C4ZRI6)", "sequence (C4ZRI6 whole entry, looked up)": "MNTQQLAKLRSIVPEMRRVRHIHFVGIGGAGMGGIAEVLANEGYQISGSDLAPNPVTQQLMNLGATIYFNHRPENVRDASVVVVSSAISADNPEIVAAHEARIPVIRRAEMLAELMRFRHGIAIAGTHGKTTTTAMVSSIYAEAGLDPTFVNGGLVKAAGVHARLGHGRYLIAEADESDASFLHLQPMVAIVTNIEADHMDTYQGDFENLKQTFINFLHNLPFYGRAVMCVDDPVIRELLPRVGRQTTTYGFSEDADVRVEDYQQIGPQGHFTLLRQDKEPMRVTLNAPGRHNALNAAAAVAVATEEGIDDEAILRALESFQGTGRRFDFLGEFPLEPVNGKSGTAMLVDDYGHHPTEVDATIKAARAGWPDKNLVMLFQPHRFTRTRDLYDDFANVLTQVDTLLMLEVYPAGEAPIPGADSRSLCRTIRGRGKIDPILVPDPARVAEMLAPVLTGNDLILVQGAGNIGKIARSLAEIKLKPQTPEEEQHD", "assay": "relative enzymatic activity vs untreated control (fraction); higher = less inhibition", "conditions": "100 µM; incubation time: 2 h at 37 C", "description": "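In vitro enzymatic inhibition assays (ProFoldin kits) for 12 purified essential E. coli enzymes or complexes, each treated with 218 active antibacterial compounds at 100 µM for 2 h at 37°C. Read-outs were fluorescence or absorbance (phosphate detection, dye binding), converted to activity via standard curves and expressed relative to untreated DMSO controls.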"}
{"compound": "Cc1c(N)nc([C@H](CC(N)=O)NC[C@@H](N)C(N)=O)nc1C(=O)N[C@H](C(=O)N[C@@H](C)[C@H](O)[C@@H](C)C(=O)N[C@@H](C(=O)NCCc1nc(-c2nc(C(=O)NCCC[S+](C)C)cs2)cs1)[C@@H](C)O)[C@@H](O[C@H]1O[C@H](CO)[C@H](O)[C@@H](O)[C@H]1O[C@H]1O[C@H](CO)[C@@H](O)[C@H](OC(N)=O)[C@@H]1O)c1cnc[nH]1", "relative enzymatic activity": "0.849 ± 0.025"}
{"compound": "CN1C(=O)[C@]23CC4=CC=C[C@H](O)[C@H]4N2C(=O)[C@@]1(CO)SS3", "relative enzymatic activity": "0.8476 ± 0.0014"}
{"compound": "Cc1c(N)nc([C@H](CC(N)=O)NC[C@@H](N)C(N)=O)nc1C(=O)N[C@H](C(=O)N[C@@H](C)[C@H](O)[C@@H](C)C(=O)N[C@@H](C(=O)NCCc1nc(-c2nc(C(=O)NCCC[S+](C)C)cs2)cs1)[C@@H](C)O)[C@@H](O[C@H]1O[C@H](CO)[C@H](O)[C@@H](O)[C@H]1O[C@H]1O[C@H](CO)[C@@H](O)[C@H](OC(N)=O)[C@@H]1O)c1c[nH]cn1", "relative enzymatic activity": "0.895 ± 0.017"}
{"compound": "Oc1cc(Cl)ccc1Oc1ccc(Cl)cc1Cl", "relative enzymatic activity": "1.2 ± 0.16"}
{"compound": "C[CH2][Hg][S]c1ccccc1C(=O)[O-].[Na+]", "relative enzymatic activity": "1.17 ± 0.085"}
{"compound": "CN(C)[C@@H]1C(=O)[C@H](C(N)=O)C(=O)[C@@]2(O)C(=O)[C@@H]3C(=O)c4c(O)cccc4[C@@](C)(O)[C@H]3C[C@@H]12", "relative enzymatic activity": "1 ± 0.031"}
{"compound": "CC(=O)[O][Hg][c]1ccccc1", "relative enzymatic activity": "1.69 ± 0.032"}
{"compound": "O=[N+]([O-])c1ccc(N(CCO)CCO)c2c1no[n+]2[O-]", "relative enzymatic activity": "0.936 ± 0.055"}
{"compound": "CN[C@H]1C[C@@H](N)[C@H](O)[C@@H](O[C@@H]2O[C@H](CO)[C@H](O)[C@@H]3O[C@@]4(O[C@H]23)O[C@H]([C@@H](N)CO)[C@H](O)[C@H](O)[C@H]4O)[C@@H]1O", "relative enzymatic activity": "1.04 ± 0.017"}
{"compound": "CN(C)[C@@H]1C(=O)[C@@H](C(N)=O)C(=O)[C@@]2(O)C(=O)[C@H]3C(=O)c4c(O)ccc(Cl)c4[C@@](C)(O)[C@H]3C[C@@H]12", "relative enzymatic activity": "1.08 ± 0.068"}
{"compound": "Cc1nc2c(=O)n(C)c(=O)nc-2n(C)n1", "relative enzymatic activity": "1.06 ± 0.095"}
{"compound": "CCCCCCCCCCCCCCCC[N+](C)(C)C.[Br-]", "relative enzymatic activity": "0.492 ± 0.29"}
{"compound": "CC(=O)Oc1ccc(Cl)c2cccnc12", "relative enzymatic activity": "1.03 ± 0.041"}
{"compound": "CCCCCCCCCCCCCCCC[n+]1ccccc1", "relative enzymatic activity": "0.754 ± 0.24"}
{"compound": "CCCCCCCCCCCCCCCC[n+]1ccccc1.[Cl-]", "relative enzymatic activity": "0.264 ± 0.051"}
{"compound": "O=S(=O)(O)O.Oc1cccc2cccnc12", "relative enzymatic activity": "1.08 ± 0.015"}
{"compound": "CCn1cc(C(=O)[O-])c(=O)c2cc3c(cc21)OCO3.[K+]", "relative enzymatic activity": "0.977 ± 0.032"}
{"compound": "O=C1C=C2C(=CCOC2O)O1", "note": "(centres undefined)", "relative enzymatic activity": "1.06 ± 0.07"}
{"compound": "[O-][n+]1ccccc1[S][Zn][S]c1cccc[n+]1[O-]", "relative enzymatic activity": "1.21 ± 0.17"}
{"compound": "COP(=S)(OC)Oc1cc(Cl)c(Cl)cc1Cl", "relative enzymatic activity": "1.08 ± 0.024"}
{"compound": "CNC1C(O)C(OC2C(N)CC(N)C(OC3OC(C(C)O)C(O)C(O)C3N)C2O)OCC1(C)O", "note": "(centres undefined)", "relative enzymatic activity": "1.03 ± 0.029"}
{"compound": "CN(C)[C@@H]1C(=O)C(C(N)=O)=C(O)[C@@]2(O)C(O)=C3C(=O)c4c(O)cccc4[C@](C)(O)[C@H]3C[C@@H]12", "relative enzymatic activity": "1.017 ± 0.0095"}
{"compound": "Cn1ncnc2c(=O)n(C)c(=O)nc1-2", "relative enzymatic activity": "0.99 ± 0.11"}
{"compound": "O=[N+]([O-])C(Br)(CO)CO", "relative enzymatic activity": "1.11 ± 0.12"}
